Assay results from PubChem BioAssay.
Values without a mark were called inactive. For some assays here: Measured potencies and affinities stand elsewhere. Calls of active or inactive are those of the source. Unless noted, no rule for the calls is given here.

Columns and labels:
[1] = antimalarial activity against Dd2 strain (AID 2302;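 active = growth inhibition above 50% at the single 2 µM test dose, taken to imply half-maximal potency below 2 µM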;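 also: 0% = DMSO untreated growth and 100% = chloroquine plus artemisinin killed control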); conditions: P. falciparum Dd2 in RBCs, LDH growth readout, 72 h; at 2 µM; stronger effect = higher value
[2] = human hepatoma cell viability loss – ATP luminescence, cytotoxicity control for P. falciparum antimalarial project, primary screen (AID 2303;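 active = inhibition above 50%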;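 also: 0% = DMSO wells and 100% = digitonin-killed cells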); conditions: HepG2 viability, 24-48 h, at 10 µM, stronger effect = higher value
[3] = target: L-lactate dehydrogenase (Plasmodium falciparum (isolate CDC / Honduras)) (UniProt Q27743); assay: PfLDH activity inhibition – cell lysate, 3D7 strain, counter-screen for P. falciparum growth inhibition project (AID 2304);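 also: 0% = vehicle and 100% = reference inhibitor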; conditions: P. falciparum 3D7 crude extract, LDH APAD/NBT absorbance; at 2 µM; stronger effect = higher value
L-lactate dehydrogenase (Plasmodium falciparum (isolate CDC / Honduras)), sequence (Q27743 whole entry, looked up): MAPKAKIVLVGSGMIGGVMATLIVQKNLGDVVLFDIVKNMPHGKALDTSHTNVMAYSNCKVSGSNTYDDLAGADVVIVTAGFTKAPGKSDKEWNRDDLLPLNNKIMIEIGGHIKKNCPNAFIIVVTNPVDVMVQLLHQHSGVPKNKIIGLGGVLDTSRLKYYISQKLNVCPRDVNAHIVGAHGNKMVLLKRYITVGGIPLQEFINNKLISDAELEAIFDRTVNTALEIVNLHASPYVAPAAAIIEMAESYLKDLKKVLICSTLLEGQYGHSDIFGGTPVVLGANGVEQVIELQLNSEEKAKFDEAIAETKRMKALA

[4] = inhibition of 3D7 malaria parasite growth – strain 3D7 (AID 2306);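 also: 0% = DMSO wells and 100% = chloroquine plus artemisinin control wells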; conditions: P. falciparum 3D7 erythrocytic growth, LDH absorbance, 72 h; at 2 µM; stronger effect = higher value
[5] = target: Calcium-dependent protein kinase 1 (Plasmodium falciparum (isolate 3D7)) (UniProt P62344); assay: PfCDPK1 kinase inhibitors, biochemical, TCAMS library (AID 1159585; cut-off not given, nearly all actives have IC50 up to about 0.98 µM;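 also: inhibitors leave more ATP so luminescence rises with inhibition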); conditions: recombinant PfCDPK1, Kinase-Glo ATP depletion luminescence
Calcium-dependent protein kinase 1 (Plasmodium falciparum (isolate 3D7)), sequence (P62344 whole entry, looked up): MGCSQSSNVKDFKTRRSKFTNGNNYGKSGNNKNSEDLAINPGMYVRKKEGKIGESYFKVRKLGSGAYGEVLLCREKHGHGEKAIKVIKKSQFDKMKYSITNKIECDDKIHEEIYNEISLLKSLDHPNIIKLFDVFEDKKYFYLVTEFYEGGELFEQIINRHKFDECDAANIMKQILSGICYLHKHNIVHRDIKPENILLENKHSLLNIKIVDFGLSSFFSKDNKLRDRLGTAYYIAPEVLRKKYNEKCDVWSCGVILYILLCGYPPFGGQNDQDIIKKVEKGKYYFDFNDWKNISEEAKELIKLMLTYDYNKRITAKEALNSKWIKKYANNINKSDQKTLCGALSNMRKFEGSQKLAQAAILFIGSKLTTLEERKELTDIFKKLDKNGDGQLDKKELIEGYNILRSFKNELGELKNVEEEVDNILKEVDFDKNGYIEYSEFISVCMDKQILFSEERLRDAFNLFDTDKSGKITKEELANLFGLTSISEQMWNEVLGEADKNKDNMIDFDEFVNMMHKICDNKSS

[6] = target: Plasmodium falciparum protein kinase 6 (PK6, PF3D7_1337100) (UniProt Q8IDW1); assay: PfPK6 kinase inhibitors, biochemical, TCAMS library (AID 1159586); conditions: recombinant PfPK6, Kinase-Glo ATP depletion luminescence
Plasmodium falciparum protein kinase 6 (PK6, PF3D7_1337100), sequence (Q8IDW1 1-305): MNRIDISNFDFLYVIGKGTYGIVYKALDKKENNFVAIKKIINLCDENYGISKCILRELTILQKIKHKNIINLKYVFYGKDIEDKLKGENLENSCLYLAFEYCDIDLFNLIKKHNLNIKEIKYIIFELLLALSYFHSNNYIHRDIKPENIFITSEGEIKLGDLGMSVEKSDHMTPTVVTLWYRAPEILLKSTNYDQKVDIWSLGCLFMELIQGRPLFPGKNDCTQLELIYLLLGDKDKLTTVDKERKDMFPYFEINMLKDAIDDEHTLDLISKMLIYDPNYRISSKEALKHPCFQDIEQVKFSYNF

[7] = target: Protein kinase 7 (PK7), Plasmodium falciparum 3D7 (PF3D7_0213400) (UniProt Q7YTF7); assay: inhibition of Plasmodium PK7 catalytic activity – biochemical, TCAMS antimalarial set, Kinase-Glo luminescence (AID 1159587); conditions: recombinant PfPK7, Kinase-Glo ATP depletion luminescence
Protein kinase 7 (PK7), Plasmodium falciparum 3D7 (PF3D7_0213400), sequence (Q7YTF7 1-343): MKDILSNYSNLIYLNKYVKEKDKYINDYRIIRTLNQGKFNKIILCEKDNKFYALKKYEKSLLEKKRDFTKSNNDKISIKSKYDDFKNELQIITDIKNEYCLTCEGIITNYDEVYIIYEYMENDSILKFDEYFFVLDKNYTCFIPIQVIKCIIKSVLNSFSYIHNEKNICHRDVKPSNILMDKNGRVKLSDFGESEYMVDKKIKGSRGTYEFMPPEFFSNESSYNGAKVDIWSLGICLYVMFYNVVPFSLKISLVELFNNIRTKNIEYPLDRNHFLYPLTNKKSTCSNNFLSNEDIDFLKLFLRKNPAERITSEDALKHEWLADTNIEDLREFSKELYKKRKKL

[8] = target: Calcium-dependent protein kinase 4 (Plasmodium falciparum (isolate 3D7)) (UniProt Q8IBS5); assay: PfCDPK4 kinase inhibitors, biochemical, TCAMS library (AID 1159588; cut-off not given, nearly all actives have IC50 up to about 0.91 µM); conditions: recombinant PfCDPK4, Kinase-Glo ATP depletion luminescence
Calcium-dependent protein kinase 4 (Plasmodium falciparum (isolate 3D7)), sequence (Q8IBS5 whole entry, looked up): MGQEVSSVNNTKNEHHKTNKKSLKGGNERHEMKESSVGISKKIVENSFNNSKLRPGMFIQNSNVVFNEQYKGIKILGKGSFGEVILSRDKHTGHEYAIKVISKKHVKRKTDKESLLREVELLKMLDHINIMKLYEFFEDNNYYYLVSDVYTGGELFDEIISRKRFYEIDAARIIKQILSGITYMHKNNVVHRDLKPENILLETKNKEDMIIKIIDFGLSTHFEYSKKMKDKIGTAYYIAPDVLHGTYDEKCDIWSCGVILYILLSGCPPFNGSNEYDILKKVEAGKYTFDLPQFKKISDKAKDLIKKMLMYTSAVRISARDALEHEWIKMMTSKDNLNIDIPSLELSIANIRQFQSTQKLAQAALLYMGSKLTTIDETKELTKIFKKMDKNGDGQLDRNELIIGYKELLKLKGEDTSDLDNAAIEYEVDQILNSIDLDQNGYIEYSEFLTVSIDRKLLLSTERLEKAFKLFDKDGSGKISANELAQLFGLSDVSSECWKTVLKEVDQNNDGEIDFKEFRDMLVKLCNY

SMILES | growth inhibition [1] | inhibition [2] | inhibition [3] [%] | growth inhibition [4] | outcome [5] | outcome [6] | outcome [7] | outcome [8]
O=c1cc(NCCCNCc2cccc3c2OC(F)(F)O3)[nH]c2ccccc12 | 15% | 4% | 7 | 88% (active) | inactive | inactive | inactive | inactive
Cc1ccc(C(NC(=O)C2CCCCC2)c2ccc3cccnc3c2O)cc1 (stereo not given) | 59% (active) | 69% (active) | 2 | 91% (active) | inactive | inactive | inactive | inactive
Cc1cccc2[nH]c(-c3ccc(-c4cccc(NC(=O)Nc5ccccc5)c4)cc3)nc12 | 14% | 18% | 9 | 101% (active) | inactive | inactive | inactive | inactive
NS(=O)(=O)c1cncc(-c2ccc3nccc(-c4cn[nH]c4)c3n2)c1 | 100% (active) | 33% | -2 | 99% (active) | inactive | inactive | inactive | inactive
COc1ccc(-c2nnc(Sc3ccc(C#N)c([N+](=O)[O-])c3)n2CCC(C)C)cc1 | 53% (active) | 15% | 5 | 89% (active) | inactive | inactive | inactive | inactive
O=C(Nc1ccc(-c2ccc(-c3nc4ccccc4[nH]3)s2)cc1)Nc1ccsc1 | 54% (active) | 25% | 5 | 100% (active) | inactive | inactive | inactive | inactive
CC(C)c1ccc(NC(=O)N[C@H]2CCN(CCCCCNC(=O)/C=C/c3ccc(Cl)c(Cl)c3)C2)cc1 | 14% | 56% (active) | 7 | 100% (active) | inactive | inactive | inactive | inactive
COc1ccc(CN2CCCN(Cc3cccc(NC(=O)c4ccc(-c5ccccc5)cc4)c3)CC2)cc1 | 24% | 37% | 1 | 94% (active) | inactive | inactive | inactive | inactive
COc1ccc2nc(N(CCCn3ccnc3)C(=O)C=Cc3cccs3)sc2c1 | 26% | 8% | -3 | 92% (active) | inactive | inactive | inactive | inactive
NC(=O)c1ccsc1NC(=O)CNC(c1ccc(F)cc1)c1cccs1 (stereo not given) | 71% (active) | 31% | -2 | 92% (active) | inactive | inactive | inactive | inactive
CN1CCN(CCCN(Cc2ccc(-c3cccc(CNC4CCCC4)c3)cc2)C(=O)/C=C/c2ccccc2)CC1 | 87% (active) | 36% | 4 | 100% (active) | inactive | inactive | inactive | inactive
CN(C)CCN(C)Cc1ccc(-c2ccc3c(Nc4ccc(Oc5ccccn5)cc4)ccnc3c2)o1 | 100% (active) | 16% | 6 | 100% (active) | inactive | inactive | inactive | inactive
O=C1c2ccccc2-n2c1nc1ccccc1c2=O | 80% (active) | 9% | 4 | 93% (active) | inactive | inactive | inactive | inactive
CN(C(=O)C1(c2ccc(Cl)cc2)CC1)C1CCN(CCCCCNC(=O)/C=C/c2ccc(Cl)c(Cl)c2)CC1 | 0% | 91% (active) | -2 | 88% (active) | inactive | inactive | inactive | inactive
CCN(CC)CCOc1ccc(C(O)(C#CC(O)(c2ccc(C)cc2)c2ccc(OCCN(CC)CC)cc2)c2ccc(C)cc2)cc1 (stereo not given) | 98% (active) | 94% (active) | 6 | 97% (active) | inactive | inactive | inactive | inactive
O=C(NCc1cccc(F)c1)Nc1cccc(-c2ccc(-c3nc4ccc(F)cc4[nH]3)cc2)c1 | 0% | 46% | -3 | 84% (active) | inactive | inactive | inactive | inactive
O=C(/C=C/c1ccc2ccccc2c1)NCCCCCN1CCC(c2c[nH]c3ccccc23)CC1 | 4% | 18% | 6 | 90% (active) | inactive | inactive | inactive | inactive
Cc1cccc2[nH]c(-c3cccc(-c4cccc(CN5CCN(c6ccc(C#N)cn6)CC5)c4)c3)nc12 | 34% | 11% | -5 | 94% (active) | inactive | inactive | inactive | inactive
CC(=O)Nc1ccc(C(=O)Nc2cccc(-c3ccc(-c4nc5ccccc5[nH]4)s3)c2)cn1 | 91% (active) | 9% | 2 | 101% (active) | inactive | inactive | inactive | inactive
Nc1c2c(nc3ccc(NC(=O)Cc4ccccc4)cc13)CCCC2 | -2% | 9% | 6 | 101% (active) | inactive | inactive | inactive | inactive

SMILES | growth inhibition [1] | inhibition [2] | inhibition [3] [%] | growth inhibition [4] | outcome [5] | outcome [6] | outcome [7] | outcome [8]
COc1cc(-c2nc(-c3ccccc3)c(-c3ccccc3)[nH]2)ccc1OCCN(C)C | 100% (active) | -8% | 5 | 101% (active) | inactive | inactive | inactive | inactive
CCN(CCCN1CCCCC1)c1cc(C)nc(Nc2ccc(F)c(C(F)(F)F)c2)n1 | 93% (active) | 32% | 0 | 100% (active) | inactive | inactive | inactive | inactive
COc1ccc(-c2ccc(NC(=O)c3cccc(Cl)c3)cc2)cc1CNC(C)C | 88% (active) | 26% | 1 | 100% (active) | inactive | inactive | inactive | inactive
O=C(NC1CCN(CC2(c3ccccc3F)CCCC2)CC1)c1ccn[nH]1 | 91% (active) | -5% | -1 | 93% (active) | inactive | inactive | inactive | inactive
Cc1ccc(C(NC(=O)Cc2ccccc2)c2ccc3cccnc3c2O)cc1 (stereo not given) | 77% (active) | 47% | 6 | 94% (active) | inactive | inactive | inactive | inactive
O=C(/C=C/c1ccc(Cl)c(Cl)c1)NCCCCCN1CCC(NC(=O)Nc2ccc(F)c(Cl)c2)CC1 | 11% | 98% (active) | 5 | 100% (active) | inactive | inactive | inactive | inactive
CNCc1cccc2[nH]c(-c3ccc(Cc4cc(Cl)ccc4OCC(C)C)o3)nc12 | 23% | 20% | 0 | 97% (active) | inactive | inactive | inactive | inactive
c1ccc(COc2ccc(Nc3ncnc4ccc(-c5ccc(CN6CCSCC6)o5)cc34)cc2)cc1 | 4% | 4% | 4 | 94% (active) | inactive | inactive | inactive | inactive
CCC[C@@H]1CCN[C@H]([C@H](O)c2ccnc3ccc(OC)cc23)C1 | 69% (active) | -3% | -1 | 99% (active) | inactive | inactive | inactive | inactive
Cc1cccc2[nH]c(-c3ccc(-c4cccc(CNCc5cccc(N)c5)c4)s3)nc12 | 85% (active) | 15% | -4 | 102% (active) | inactive | inactive | inactive | inactive
COc1ccc2ncc(C#N)c(CCN3[C@@H]4CC[C@H]3CC(NCc3ccc5c(n3)NC(=O)CS5)C4)c2c1 (stereo not given in full) | 27% | 6% | -1 | 95% (active) | inactive | inactive | inactive | inactive
O=C(c1ccc(-c2ccc(-c3nc4ccccc4[nH]3)s2)cc1)N1CCCCC1CN1CCC(O)C1 (stereo not given) | 55% (active) | 18% | 2 | 84% (active) | inactive | inactive | inactive | inactive
COc1ccc2nccc([C@@H](O)CN3CCC(NCc4cc5ccc(Cl)cc5[nH]4)CC3)c2c1 | 61% (active) | 30% | 4 | 99% (active) | inactive | inactive | inactive | inactive
CCOc1cc(Cc2cnc(N)nc2N)cc(OCC)c1OCCCCC(=O)OC | 0% | -12% | 0 | 95% (active) | inactive | inactive | inactive | inactive
CCn1c(-c2nonc2N)nc2cnc(Oc3cccc(NC(=O)c4ccc(OCCN5CCCC5)cc4)c3)cc21 | 1% | 25% | 2 | 92% (active) | inactive | inactive | inactive | inactive
CC(C)N1CCC(N(Cc2ccc(-c3ccc(C(F)(F)F)cc3)cc2)C(=O)Cn2c(CCc3cccc(F)c3F)nc(=O)c3cccnc32)CC1 | 80% (active) | 100% (active) | 6 | 100% (active) | inactive | inactive | inactive | inactive
CC(=NNC(=S)NC(C)(C)C)c1ccccn1 | 100% (active) | 63% (active) | -3 | 99% (active) | inactive | inactive | inactive | inactive
O=C(Nc1ccc(C(F)(F)F)cc1)N[C@H]1CCN(CCCCCNC(=O)[C@@H]2C[C@H]2c2ccc(Cl)c(Cl)c2)C1 | -1% | 41% | -2 | 96% (active) | inactive | inactive | inactive | inactive
CCN1CCN(c2cc(C)c3cc(NC(=O)c4ccc(OC)c([N+](=O)[O-])c4)ccc3n2)CC1 | 93% (active) | 25% | 0 | 100% (active) | inactive | inactive | inactive | inactive
CC(CN(C)C)C(=O)Nc1cccc(-c2ccc(-c3nc4ccc(F)cc4[nH]3)cc2)c1 (stereo not given) | 100% (active) | 11% | -1 | 101% (active) | inactive | inactive | inactive | inactive
